{"source": "PubChem BioAssay (NCATS)", "note": "Records with an inconclusive call do not appear. Entries that show only a call come without a potency. Calls of active or inactive are those of the source. Calls follow the shape of the dose curve; as a rule, active = well fitted cell-killing curve with a large enough effect; inconclusive = small, poorly fitted or top-dose-only effect, or effect the other way; inactive = no such curve, though single readings can be large or run the other way. Also: nearly all actives have a fitted effect of over 30% in size. Potency is read from the fitted curve at half-maximal effect.", "data": [{"assay": "Quantitative High-Throughput drug screen in 47 multiple myeloma cell lines against the NCATS MIPE library collection: PCM6_Riken cell viability assay (AID 1919870)", "details": "CellTiter-Glo ATP, 48 h; series mostly up to 45.8 µM", "procedure,_shortened": "(§1)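 Myeloma cells (500/well) treated with MIPE 4.0 compounds for 48 h at 37 °C, 5% CO2. Viability read as ATP via CellTiter-Glo luminescence after 5 min at RT; DMSO-only wells = 100%, media-only = 0% viability.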", "values": [{"smiles": "O=C(O)c1ccc(-c2cc3cccnc3c(-c3ccc4nonc4c3)n2)cc1", "Potency": "29.6 µM (active)"}, {"smiles": "O=c1c(O)c(-c2ccc(O)cc2)oc2cc(O)cc(O)c12", "Potency": "18.7 µM (active)"}, {"smiles": "O=c1cc(-c2ccccc2)oc2cc(O)c(O)c(O)c12", "Potency": "inactive"}, {"smiles": "CC(=O)N(C)C1(c2ccccc2)CCN(CCC[C@]2(c3ccc(Cl)c(Cl)c3)CCCN(C(=O)c3ccccc3)C2)CC1", "Potency": "13.2 µM (active)"}, {"smiles": "CCS(=O)(=O)N1CC(CC#N)(n2cc(-c3ncnc4[nH]ccc34)cn2)C1", "Potency": "5.9 µM (active)"}]}, {"assay": "Quantitative High-Throughput drug screen in 47 multiple myeloma cell lines against the NCATS MIPE library collection: RPMI8226_ATCC cell viability assay (AID 1919871)", "details": "RPMI8226 myeloma viability, CellTiter-Glo ATP luminescence, 48 h; series mostly up to 45.8 µM", "procedure,_shortened": "as §1", "values": [{"smiles": "CC(C)(C)OC(=O)N[C@H]1CCCCCC=C[C@@H]2C[C@@]2(C(=O)NS(=O)(=O)C2CC2)NC(=O)[C@@H]2C[C@@H](OC(=O)N3Cc4cccc(F)c4C3)CN2C1=O", "Potency": "inactive"}, {"smiles": "Cn1cc(C=C2C(=O)Nc3cccnc32)c2ccccc21", "Potency": "inactive"}, {"smiles": "COc1ccc2c(Oc3ccc(NC(=O)c4c(C)n(CC(C)(C)O)n(-c5ccccc5)c4=O)cc3F)ccnc2c1", "Potency": "23.5 µM (active)"}, {"smiles": "O=C(NOCC(O)CO)c1cc(Br)c(F)c(F)c1Nc1ccc(I)cc1F", "note": "(configuration not stated)", "Potency": "inactive"}, {"smiles": "COc1ccc2c3c1OC1C[C@@H](O)C=C[C@@]31CCN(C)C2", "note": "(some centres not stated)", "Potency": "inactive"}, {"smiles": "CC[C@H]1OC(=O)[C@H](C)C(=O)[C@H](C)[C@@H](O[C@H]2O[C@H](C)C[C@H](N(C)C)[C@@H]2O)[C@](C)(OC)C[C@@H](C)C(=O)[C@H](C)[C@H]2N(CCCCn3cnc(-c4cccnc4)c3)C(=O)O[C@]12C", "Potency": "18.7 µM (active)"}, {"smiles": "O=C(Nc1c(Cl)cncc1Cl)c1ccc(OC(F)F)c(OCC2CC2)c1", "Potency": "inactive"}, {"smiles": "NC(=O)NN=Cc1ccc([N+](=O)[O-])o1", "Potency": "inactive"}, {"smiles": "COc1cccc([C@@H](C)NCCCc2ccccc2Cl)c1", "Potency": "inactive"}, {"smiles": "N[C@@]1(C(=O)O)CS(=O)(=O)[C@H]2[C@H](C(=O)O)[C@H]21", "Potency": "inactive"}, {"smiles": "CN(C)C1CCN(C(=O)c2ccc(NC(=O)Nc3nc(N4CCOCC4)nc(N4CCOCC4)n3)cc2)CC1", "Potency": "0.0093 µM (active)"}, {"smiles": "CC(=O)OC1C(C)OC(Oc2c(-c3ccc(O)cc3)oc3cc(O)cc(O)c3c2=O)C(O)C1OC(C)=O", "note": "(configuration not stated)", "Potency": "10.5 µM (active)"}, {"smiles": "O=C1NC(=O)C(=Cc2cccc(C(F)(F)F)c2)S1", "Potency": "7.43 µM (active)"}, {"smiles": "O=C(O)c1ccc(-c2c[nH]c3ncc(-c4ccccc4)cc23)cc1C1CCCC1", "Potency": "inactive"}, {"smiles": "O=C(NCc1ccncc1)C12C[C@H]3C[C@@H](C1)CC(c1ccc(Cl)cc1)(C3)C2", "Potency": "29.6 µM (active)"}]}, {"assay": "Quantitative High-Throughput drug screen in 47 multiple myeloma cell lines against the NCATS MIPE library collection: OPM2_DSMZ cell viability assay (AID 1919872)", "details": "OPM2 myeloma viability, CellTiter-Glo ATP luminescence, 48 h; series mostly up to 45.8 µM", "procedure,_shortened": "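Inhibition of cell viability is measured here. Each line was plated at 500 cells per well, treated with MIPE 4.0 drugs, kept 48 hours at 37C, then assayed for ATP content by CellTiter-Glo luminescence.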", "values": [{"smiles": "Cc1ccc(/C=N/NC(=O)c2ccccc2Oc2ccccc2)o1", "Potency": "20.9 µM (active)"}, {"smiles": "CC(C)(C)OC(=O)N[C@H]1CCCCCC=C[C@@H]2C[C@@]2(C(=O)NS(=O)(=O)C2CC2)NC(=O)[C@@H]2C[C@@H](OC(=O)N3Cc4cccc(F)c4C3)CN2C1=O", "Potency": "inactive"}, {"smiles": "Cn1cc(C=C2C(=O)Nc3cccnc32)c2ccccc21", "Potency": "inactive"}, {"smiles": "CCc1ccc(C=C2SC(=S)NC2=O)cc1", "Potency": "inactive"}, {"smiles": "O=C(NOCC(O)CO)c1cc(Br)c(F)c(F)c1Nc1ccc(I)cc1F", "note": "(configuration not stated)", "Potency": "inactive"}, {"smiles": "COc1ccc2c3c1OC1C[C@@H](O)C=C[C@@]31CCN(C)C2", "note": "(some centres not stated)", "Potency": "inactive"}, {"smiles": "O=C(Nc1c(Cl)cncc1Cl)c1ccc(OC(F)F)c(OCC2CC2)c1", "Potency": "inactive"}, {"smiles": "NC(=O)NN=Cc1ccc([N+](=O)[O-])o1", "Potency": "inactive"}, {"smiles": "N#C[C@H]1C[C@H]2C[C@@H]2N1C(=O)[C@@H](N)C12CC3CC(CC(O)(C3)C1)C2", "Potency": "inactive"}, {"smiles": "CCOc1ccc(Nc2nc(-c3c(C)nc4ccccn34)cs2)cc1", "Potency": "0.0037 µM (active)"}, {"smiles": "NC(=O)[C@@H](CCC(F)(F)F)N(Cc1ccc(-c2ncon2)cc1F)S(=O)(=O)c1ccc(Cl)cc1", "Potency": "inactive"}, {"smiles": "COc1cccc([C@@H](C)NCCCc2ccccc2Cl)c1", "Potency": "inactive"}, {"smiles": "CCOC(CN1C(=O)[C@](CC(=O)Nc2ccc(C)cc2)(NC(=O)Nc2ccc(C)cc2)c2ccccc21)OCC", "Potency": "inactive"}, {"smiles": "O=C(Nc1cc(Cl)cc2c1[nH]c1cnccc12)c1cccnc1", "Potency": "inactive"}, {"smiles": "O=C(CCc1ccc(O)cc1)c1c(O)cc(O)cc1O[C@@H]1O[C@H](CO)[C@H](O)[C@H](O)[C@H]1O", "Potency": "9.35 µM (active)"}, {"smiles": "N[C@@]1(C(=O)O)CS(=O)(=O)[C@H]2[C@H](C(=O)O)[C@H]21", "Potency": "inactive"}, {"smiles": "COc1ccc(-c2nc(N3CCOCC3)c3sc(CN(C)c4ncc(C(=O)NO)cn4)cc3n2)cn1", "Potency": "0.0021 µM (active)"}, {"smiles": "CCCCCCCCCCCC1=C(O)C(=O)C=C(O)C1=O", "Potency": "7.43 µM (active)"}, {"smiles": "CN(C)C1CCN(C(=O)c2ccc(NC(=O)Nc3nc(N4CCOCC4)nc(N4CCOCC4)n3)cc2)CC1", "Potency": "0.0209 µM (active)"}, {"smiles": "CCN(CC)CCOc1ccc(C(=C(Cl)c2ccccc2)c2ccccc2)cc1", "Potency": "inactive"}, {"smiles": "COc1ccc2c(Oc3ccc(NC(=O)c4c(C)n(CC(C)(C)O)n(-c5ccccc5)c4=O)nc3)ccnc2c1", "Potency": "inactive"}, {"smiles": "N#CC1(c2ccc(NC(=O)c3cccnc3NCc3ccncc3)cc2)CCCC1", "Potency": "inactive"}, {"smiles": "CC(=O)OC1C(C)OC(Oc2c(-c3ccc(O)cc3)oc3cc(O)cc(O)c3c2=O)C(O)C1OC(C)=O", "note": "(configuration not stated)", "Potency": "inactive"}, {"smiles": "O=C1NC(=O)C(=Cc2cccc(C(F)(F)F)c2)S1", "Potency": "inactive"}, {"smiles": "CO[C@H]1C[C@@H]2CC[C@@H](C)[C@@](O)(O2)C(=O)C(=O)N2CCCC[C@@H]2C(=O)O[C@H]([C@@H](C)C[C@@H]2CC[C@H](O)[C@H](OC)C2)CC(=O)[C@H](C)C=C(C)[C@@H](O)[C@@H](OC)C(=O)[C@H](C)C[C@H](C)C=CC=CC=C1C", "Potency": "inactive"}, {"smiles": "N#Cc1ccc(NC(=O)Nc2ccccc2Br)c2n[nH]nc12", "Potency": "inactive"}, {"smiles": "O=C(O)c1ccc(-c2c[nH]c3ncc(-c4ccccc4)cc23)cc1C1CCCC1", "Potency": "inactive"}]}]}
